# This is part of a sample that, as a whole, favours compounds with a hit. Of some 83,000 tested, about 20% had one in any assay.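 Cells were grown in 96-well plates and exposed to the test compound at a single concentration for 48 hours; results are reported as percent growth, with values below 10 considered active.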 Unmarked numbers belong to inactive results. Calls of active or inactive are those of the source.
# Columns and labels:
# Experiment in all cases: NCI-60 one-dose screen, 48 h (100 = growth as untreated, 0 = no growth, -100 = all killed)
# Details in all cases: 10 µM unless noted
# [1] = tested on: HCT-15 colon
# [2] = tested on: HT29 colon
# [3] = tested on: SNB-75 CNS
# [4] = tested on: SNB-19 CNS
# [5] = tested on: U251 CNS
# [6] = tested on: PC-3 prostate
# [7] = tested on: SK-MEL-5 melanoma
# [8] = tested on: UACC-62 melanoma
# [9] = tested on: LOX IMVI melanoma
# [10] = tested on: SK-MEL-28 melanoma
# [11] = tested on: SK-MEL-2 melanoma
# [12] = tested on: SN12C renal
# [13] = tested on: UO-31 renal
# [14] = tested on: TK-10 renal
# [15] = tested on: ACHN renal
# [16] = tested on: CAKI-1 renal
# [17] = tested on: A498 renal
# [18] = tested on: MOLT-4 leukemia
# [19] = tested on: CCRF-CEM leukemia
# [20] = tested on: EKVX NSCLC
Structure (SMILES),growth [1],growth [2],growth [3],growth [4],growth [5],growth [6],growth [7],growth [8],growth [9],growth [10],growth [11],growth [12] [%],growth [13],growth [14],growth [15],growth [16],growth [17],growth [18],growth [19],growth [20] [%]
COC(=O)[C@@H](Cc1c[nH]c2ccccc12)NC(=O)/C=C/c1ccccc1,13.7%,85.5%,15.3%,46.4%,14.2%,18.7%,31.4%,44.1%,38.3%,44.3%,16.6%,50.7,36.8%,54.1%,39.2%,31.7%,-9.95% (active),24.1%,,
CS(=O)(=O)c1ccc(Cl)c([N+](=O)[O-])c1,99.4%,94.7%,114%,105%,109%,77.8%,106%,112%,88.2%,127%,99.8%,107,5.92% (active),108%,108%,-88.3% (active),106%,53.2%,,
CN(C)c1nc(-c2ccco2)n2nc(-c3ccc(Cl)cc3)cc2n1,92.7%,58.6%,20.9%,77.9%,59.5%,64.7%,81.2%,87%,50.5%,94.8%,99.2%,86.6,20.7%,23.1%,28.5%,74.1%,75.8%,86.8%,86.7%,
O=C(CC(=O)c1ccccc1F)Nc1ccc([N+](=O)[O-])cc1,87.8%,91.8%,79.1%,96.9%,94.7%,98.3%,86.4%,80.1%,99.7%,100%,84%,85.3,89.3%,91.7%,100%,106%,109%,93.3%,,
Cc1cccc2nc3ccccc3c(Nc3ccc(NS(C)(=O)=O)cc3)c12,37.2%,46%,68.3%,59.7%,15.8%,66.7%,48.3%,63.4%,33.8%,73%,112%,38.9,21.6%,78.6%,-27.1% (active),23.4%,45.3%,-0.487% (active),,
Cc1cc2nc(CN)[nH]c2cc1C,109%,51.3%,92%,102%,100%,99.8%,104%,113%,109%,108%,110%,111,101%,104%,112%,108%,98.7%,102%,,
COc1cc(-c2nn(C(=O)NCCN3CCN(C)CC3)cc2-c2ccncc2)ccc1Cl,88.7%,47%,42.3%,77.5%,80.9%,74.3%,62.4%,57.6%,85.9%,68.1%,89.5%,82.4,54%,20.5%,69.5%,79.7%,65.8%,77.4%,88.8%,
COc1ccc2c(c1)N(Cc1ccc(Cl)cc1)CCC2N1CCCC1=O (stereo not drawn),33.5%,45.5%,27.1%,54.7%,39.1%,24%,24.7%,42.1%,30.3%,63.5%,64.4%,39.2,8.64% (active),55.3%,53.3%,40.8%,-7.14% (active),34.5%,,
CCN(C(=O)CCl)C(C)(C)C(SSSC(c1ccc(Cl)cc1)C(C)(C)N(CC)C(=O)CCl)c1ccc(Cl)cc1 (stereo not drawn),56.3%,18%,84.3%,117%,63.5%,63.3%,73.5%,-2.54% (active),66.6%,-24.6% (active),78.5%,88.3,66.9%,101%,78.2%,29.1%,98.8%,36.9%,,
CC(=O)Nc1c(Br)cc2c(c1Br)Cc1cc(Br)ccc1-2,91.7%,52.8%,74.3%,79.4%,12.8%,67.8%,88.2%,72.2%,20.7%,98.3%,99.6%,83.1,67.3%,109%,60.8%,81.1%,,76.9%,66.4%,
CC1=CC(=O)OC1C/C=C(\C)CCC1[C@@]2(C)CCC[C@@](C)(C(=O)O)C2CC[C@@]1(C)O (stereo partly drawn),14.1%,86.8%,74%,53.3%,35.4%,59.1%,-23.8% (active),15.4%,97.3%,26.7%,,41,32.2%,53.6%,26.1%,32.9%,52.7%,,70.2%,38.8
ClC1=NC(Cl)C(Cl)=N/C1=N\c1ncn[nH]1 (stereo not drawn),-71.9% (active),-62.8% (active),68.9%,111%,-50.5% (active),20.3%,74.1%,83.6%,-50.7% (active),15.1%,-5.62% (active),26.3,-81.7% (active),-75.9% (active),-92.4% (active),-75.9% (active),,-52.2% (active),,
COc1ccc(C(=O)OC2C(OC3C(O)COC(O[C@H]4C[C@H]5[C@@H]6CC=C7C[C@@H](O)CC[C@]7(C)[C@H]6CC[C@]5(C)[C@H]4[C@H](C)C(=O)CCC(C)C)C3OC(C)=O)OCC(O)C2O)cc1 (stereo partly drawn),-51.5% (active),0.168% (active),-9.67% (active),-22.8% (active),-42.8% (active),-32.6% (active),-77.1% (active),-49.9% (active),-49.8% (active),-54.6% (active),-52% (active),44.3,-35.7% (active),-20.1% (active),28.6%,-31.1% (active),-82.2% (active),-42.4% (active),-23.2% (active),
CCC(=O)NC1=C(Cl)C(=O)C(NC(=O)CC)=C(Cl)C1=O,101%,106%,107%,115%,92.8%,91.4%,96.3%,102%,66.6%,-1.93% (active),111%,101,,50.5%,21.2%,103%,130%,,-42.7% (active),
O=C1OC(/C=C/c2ccccc2)=NC/1=C/c1ccccc1[N+](=O)[O-],97.9%,98.2%,82%,104%,100%,92.7%,99.8%,110%,89.1%,97.3%,94.7%,104,66.5%,115%,91.8%,88.7%,121%,91.1%,,
CC(C)(CCc1ccccn1)C(=O)CCCc1ccccn1,108%,97%,102%,94%,100%,89%,104%,89.8%,94.2%,115%,98.7%,94.8,85.9%,97%,97.4%,98%,96.3%,101%,84.8%,
COc1cc(Cl)cc(-c2nn(C(=O)NCCN3CCOCC3)cc2-c2ccncc2)c1,45.7%,34.1%,28.9%,69.2%,57.7%,70.6%,35.5%,52.4%,63.2%,61.4%,78.3%,75.3,56.9%,78%,65.6%,73.3%,65.7%,74.2%,,

# From PubChem BioAssay (NCI)
